# Laboratory results published in PubChem BioAssay (NCATS).
# Records with an inconclusive call do not appear. Where a call stands in place of a potency, no number is given. Activity calls are given as the source filed them. Unless noted, calls come from the whole dose curve.
# Legend:
# [1] = qHTS for Inhibitors of the Functional Ribonucleoprotein Complex (vRNP) of Lassa (LASV) Arenavirus: LASV Primary Screen - GLuc reporter signal (AID 1347082; calls by dose curve; tested in HEK293 reporter line; note: nearly all actives have a fitted effect of over 60% in size; note: potency is the fitted concentration of half-maximal effect)
# [2] = qHTS for Inhibitors of the Functional Ribonucleoprotein Complex (vRNP) of Lassa (LASV) Arenavirus: Viability assay - alamar blue signal for LASV Primary Screen (AID 1347083; calls by dose curve; tested in HEK293 reporter line; note: nearly all actives have a fitted effect of over 80% in size; note: potency is the fitted concentration of half-maximal effect)
# [3] = Cytotoxicity counterscreen for inhibitors of SARS-CoV-2 cell entry (AID 1645845); note: nearly all actives have a fitted effect of over 50% in size; note: potency is the fitted concentration of half-maximal effect
# Method in brief: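 HEK293-ACE2 cells (Expi293F stably expressing human ACE2) seeded overnight, then compound for 1 h plus 48 h at 37C. Viability as ATP content by luminescence; normalized to wells with cells and media-only wells.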
# [4] = Confirmatory qHTS to identify inhibitors of SARS-CoV-2 cell entry (AID 1645844); note: potency is the fitted concentration of half-maximal effect; nearly all actives have a fitted effect of over 45% in size
# Method in brief: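 HEK293-ACE2 cells were pretreated 1 h with compound, then infected with MLV-based pseudoparticles bearing C-terminally truncated Wuhan-Hu-1 spike for 48 h at 37C; luciferase luminescence normalized to spike PP and bald PP wells.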
# [5] = VSVG counterscreen qHTS to identify inhibitors of SARS-CoV-2 cell entry (AID 1645847); note: potency is the fitted concentration of half-maximal effect; nearly all actives have a fitted effect of over 65% in size
# Method in brief: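 Luminescence read after 48 h infection at 37 C with VSV-G-pseudotyped MLV particles, following 1 h compound exposure of Expi293F cells stably expressing human ACE2; scaled between bald particle and VSV-G particle wells.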
# [6] = qHTS profiling of the MIPE4 collection as inhibitors of Plasmodium falciparum (3D7) proliferation (AID 743344; call rule not given here); conditions: P. falciparum 3D7 in erythrocytes, SYBR Green DNA fluorescence, 72 h; at 28.5 µM (top of the series) unless noted
# Method in brief: (§1)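 Erythrocytes infected with P. falciparum (0.3% parasitemia, 2.5% hematocrit) incubated with compounds 72 h at 37 C, 5% CO2. Lysis with saponin/Triton buffer containing SYBR Green I, overnight at room temperature in the dark; DNA fluorescence (485/535 nm) normalised to 0.29 uM artemisinin and DMSO.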
# [7] = qHTS profiling of the MIPE4 collection as inhibitors of Plasmodium falciparum (DD2) proliferation (AID 743345; call rule not given here); conditions: P. falciparum Dd2 in erythrocytes, SYBR Green DNA, 72 h; at 28.5 µM (top of the series) unless noted
# Method in brief: as §1
# [8] = qHTS profiling of the MIPE4 collection as inhibitors of Plasmodium falciparum (HB3) proliferation (AID 743347; call rule not given here); conditions: P. falciparum HB3 in erythrocytes, SYBR Green DNA, 72 h; at 28.5 µM (top of the series) unless noted
# Method in brief: as §1
# [9] = Primary qHTS for inhibitors of SARS-S pseudo-typed particle cell entry (AID 1479145); note: nearly all actives have a fitted effect of over 45% in size
# [10] = Primary qHTS for Huh7 cytotoxicity: counterscreen for inhibitors of MERS-S pseudotyped particle cell entry (AID 1479147); conditions: outcome: dose series up to 57.1 µM unless noted
# [11] = Primary qHTS for inhibitors of MERS-S pseudo-typed particle cell entry (AID 1479149); note: nearly all actives have a fitted effect of over 60% in size
# [12] = Primary qHTS for Vero E6 cytotoxicity: counterscreen for inhibitors of SARS-S pseudo-typed particle cell entry (AID 1479150); conditions: outcome: dose series up to 57.1 µM unless noted
# [13] = Primary qHTS to identify inhibitors of SARS-CoV-2 cell entry (AID 1645846); conditions: activity change, negative = inhibition: at 57.1 µM (top of the series) unless noted; note: nearly all actives have a fitted effect of over 45% in size; note: potency is the fitted concentration of half-maximal effect
# Method in brief: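 Entry measured by luciferase signal 48 h after adding SARS-CoV-2-S pseudotyped MLV particles to HEK293-ACE2 cells preincubated 1 h with compounds. Normalisation: bald particles and spike particles.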
# [14] = biological target: Nucleoprotein (Lymphocytic choriomeningitis virus (strain Armstrong)) (UniProt P09992); assay: qHTS for Inhibitors of the Functional Ribonucleoprotein Complex (vRNP) of Lymphocytic Choriomeningitis Arenaviruses (LCMV): LCMV Primary Screen - GLuc reporter signal (AID 1347086); note: nearly all actives have a fitted effect of over 70% in size; note: potency is the fitted concentration of half-maximal effect
# [15] = Inducers of the Endoplasmic Reticulum Stress Response (ERSR) in human glioma: Validation (AID 504836; active = well fitted curve in the direction sought with a large enough effect; an effect the other way counts as inactive or inconclusive)
# Method in brief: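 Stably transfected U87-MG glioma cells carrying a GRP78-based luciferase sensor; 16 h compound incubation. Luminescence end-point read 10 min after Bright-Glo addition at room temperature.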
# [16] = S16 Schwann cell PMP22 intronic element firefly luciferase assay (AID 624032; active = well fitted curve in the direction sought with a large enough effect; an effect the other way counts as inactive or inconclusive; note: potency is the fitted concentration of half-maximal effect; nearly all actives have a fitted effect of over 30% in size)
# Method in brief: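 Rat S16 Schwann cells stably carrying firefly luciferase driven by a PMP22 intronic element, in 10% FBS, treated 24 h at 37 C. ONE-Glo luminescence normalized to PTC124 control and DMSO (0%); curves classed by r2, magnitude and activity.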
# Chain of Nucleoprotein (Lymphocytic choriomeningitis virus (strain Armstrong)) (P09992 whole entry, looked up): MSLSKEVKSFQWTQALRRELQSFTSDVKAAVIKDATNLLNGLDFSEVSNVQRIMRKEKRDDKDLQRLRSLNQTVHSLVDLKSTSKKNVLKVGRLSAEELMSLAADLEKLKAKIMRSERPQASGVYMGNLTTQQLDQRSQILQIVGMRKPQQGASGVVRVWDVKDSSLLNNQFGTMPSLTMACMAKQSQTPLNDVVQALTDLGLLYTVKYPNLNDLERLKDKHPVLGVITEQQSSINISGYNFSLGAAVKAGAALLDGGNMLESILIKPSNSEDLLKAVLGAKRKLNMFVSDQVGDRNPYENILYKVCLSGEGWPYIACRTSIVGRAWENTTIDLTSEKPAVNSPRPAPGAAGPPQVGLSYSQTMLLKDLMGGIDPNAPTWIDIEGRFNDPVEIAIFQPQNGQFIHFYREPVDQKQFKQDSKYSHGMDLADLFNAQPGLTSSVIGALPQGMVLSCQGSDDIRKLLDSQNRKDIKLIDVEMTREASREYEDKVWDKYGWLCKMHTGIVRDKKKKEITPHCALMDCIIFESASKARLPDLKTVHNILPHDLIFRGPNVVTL
smiles,measurement,setting,value
CN(C(Cc1ccc(OS(=O)(=O)c2cccc3cnccc23)cc1)C(=O)N1CCN(c2ccccc2)CC1)S(=O)(=O)c1cccc2cnccc12 (configuration not stated),Potency,[1],13.7 µM (active)
same,Potency,[2],21.7 µM (active)
same,Potency,[3],inactive
COc1ccc(Nc2cc(-c3cnc(N)nc3)nc(N3CCOCC3)n2)cn1,Potency,[1],12.2 µM (active)
same,Potency,[2],3.85 µM (active)
same,Potency,[4],0.341 µM (active)
same,Potency,[5],1.08 µM (active)
C[C@H](CCC(=O)O)[C@H]1CC[C@H]2[C@H]3[C@@H](CC[C@]12C)[C@@]1(C)CC[C@@H](O)C[C@H]1C[C@@H]3O,"parasite growth, % of DMSO control",[6],8.82%
same,"parasite growth remaining, % of DMSO control (lower = more inhibition)",[7],12.3%
same,"growth, % of control",[8],23.1%
same,Potency,[1],inactive
same,Potency,[2],inactive
same,Potency,[9],inactive
same,outcome,[10],inactive
same,Potency,[11],inactive
same,outcome,[12],inactive
same,Potency,[3],inactive
same,"activity change, negative = inhibition",[13],0.336%
CC(C)=CC[C@@H](O)C1=CC(=O)c2c(O)ccc(O)c2C1=O,Potency,[1],inactive
same,Potency,[2],inactive
same,Potency,[14],inactive
same,Potency,[3],inactive
same,Potency,[13],inactive
OC[C@H]1O[C@@H](n2cnc3c(NC4CCCC4)ncnc32)[C@H](O)[C@@H]1O,outcome,[15],inactive
same,Potency,[1],inactive
same,Potency,[2],inactive
same,Potency,[14],inactive
N[C@@]1(C(=O)O)CS(=O)(=O)[C@H]2[C@H](C(=O)O)[C@H]21,Potency,[1],inactive
same,Potency,[2],19.3 µM (active)
same,Potency,[14],inactive
same,Potency,[3],inactive
same,Potency,[13],inactive
CCC(C(=O)O)C1CCC(C)C(C(C)C(O)C(C)C(=O)C(CC)C2OC3(C=CC(O)[C@@]4(CC[C@](C)(C5CC[C@@](O)(CC)C(C)O5)O4)O3)C(C)CC2C)O1 (some centres not stated),Potency,[16],0.361 µM (active)
same,Potency,[1],3.43 µM (active)
same,Potency,[2],4.85 µM (active)
same,Potency,[14],0.968 µM (active)
same,Potency,[3],inactive
O=C(CCCCCCNC(=O)c1cnc(N(c2ccccc2)c2ccccc2)nc1)NO,Potency,[1],inactive
same,Potency,[2],30.6 µM (active)
same,Potency,[14],inactive
same,Potency,[13],inactive
CCc1ccc(OCc2ccccc2C(=O)Nc2ccc3nc(C)cc(N)c3c2)cc1,Potency,[1],12.2 µM (active)
same,Potency,[2],21.7 µM (active)
same,Potency,[3],15.8 µM (active)
same,Potency,[13],10 µM (active)
O=C1NC(O)CCN1[C@@H]1O[C@H](CO)[C@H](O)[C@H]1O (some centres not stated),Potency,[1],inactive
same,Potency,[2],inactive
same,Potency,[3],inactive
same,"activity change, negative = inhibition",[13],-26.7%
O=C(O)CCCCCC(=O)NN=C1CCCC1,Potency,[1],inactive
same,Potency,[2],inactive
same,Potency,[3],inactive
same,"activity change, negative = inhibition",[13],-16.8%
COc1cc(O)c2c(c1)C1OC1C[C@H](O)[C@H](O)C(=O)C=CC[C@H](C)OC2=O (some centres not stated),Potency,[1],34.3 µM (active)
same,Potency,[2],38.5 µM (active)
same,Potency,[14],34.3 µM (active)
same,Potency,[13],35.5 µM (active)
O=C1NC(=O)C(c2cnc3ccccn23)=C1c1cn2c3c(cccc13)CN(C(=O)N1CCOCC1)CC2,Potency,[1],inactive
same,Potency,[2],6.85 µM (active)
same,Potency,[14],inactive
same,Potency,[3],inactive
same,Potency,[5],0.215 µM (active)
